# Data from PubChem BioAssay AID1347076 (National Center for Advancing Translational Sciences (NCATS), 2019).
# In all, about 400,000 compounds went through this assay and about 13,000 (3.2%) were called active. About 18% were inconclusive and are not listed. Many of the other results were omitted from the sample, so actives are more common in it than they were. Values without a mark were called inactive. Calls come from the whole dose curve; as a rule, active = well fitted cell-killing curve with a large enough effect; inconclusive = small, poorly fitted or top-dose-only effect, or effect the other way; inactive = flat fitted curve, though single readings scatter.
# Test: qHTS assay for MDR1-selective chemotherapeutics: Primary screen using the drug-selected MDR subline cells KB-V1; note: nearly all actives have a fitted effect of over 60% in size
# Details: KB-V1 MDR cells viability, CellTiter-Glo, 72 h; series mostly up to 46.1 µM; activity change, negative = cytotoxicity: at the top concentration
# Source text: A prime difficulty in effectively treating cancer is the development of cellular resistance to multiple structurally unrelated anticancer drugs, a phenomenon known as multidrug resistance (MDR). […] Numerous strategies to overcome P-gp-mediated MDR have been explored, including the design of drugs that evade recognition and efflux, and development of inhibitors to block efflux and restore drug accumulation. […] An alternative approach is to exploit resistance by identifying drugs that target MDR cells over the non-resistant parental cells from which they were selected. […] The development of MDR1-selective agents represents a new strategy for resolving multidrug resistance, as it remains a long-standing clinical challenge for cancer chemotherapy.
# Our goal is to identify compounds that selectively kill P-gp-expressing MDR cells. We will identify MDR1-selective compounds by comparing toxicity of compounds in the screening library against parental, drug-naive (KB-3-1) adenocarcinoma cells as well as their drug-selected MDR sub-line (KB-V1). The differential toxicity of compounds against these two cell lines will be used to identify MDR1-selective compounds, whose cytotoxicity is potentiated, rather than diminished, by P-gp expression. This assay will be utilized to conduct a quantitative high-throughput screen (qHTS) in collaboration with the NIH Chemical Genomics Center to identify selective agents, and probe hits arising from the screen will be validated using secondary assays and characterized through a well-established follow-up research program. This screen was run against the entire NCGC library collection of about 400,000 compounds.
# NIH Molecular Libraries Probe Production Network [MLPCN]
# NIH Chemical Genomics Center [NCGC]
# PI: Michael Gottesman, National Cancer Institute, NIH
# Briefly, 5 microL of media containing either KB-V1 cells (columns 1-2, 4-48) are dispensed into Greiner white, treated solid-bottom 1536-well assay plates (media-only control is added to column 3). Compounds are then transferred via Kalypsys pin tool equipped with 1536-pin array (10 nL slotted pins, V&P Scientific, San Diego, CA). Following addition of compound, the plates are incubated at 37 degrees C for 72 hours. CellTiter-Glo (2.5 µL/well) is then added, and the plates are read in a ViewLux reader (Perkin-Elmer, clear luminescence filter, 1 second exposure, 1x binning) following a 10 minute incubation. All cells are dispensed in DMEM phenol-red free media containing 10% FBS.
# Library plates were screened starting from the lowest and proceeding to the highest concentration. Vehicle-only plates, with DMSO being pin-transferred to columns 5-48, will be inserted uniformly at the beginning and the end of each library in order to monitor and record any shifts in the background, which can be affected by reagent dispensers or loss in enzyme activity over time. Screening data will be corrected, normalized, and concentration-effect relationships will be derived by using publicly-available NCGC, NCATS curve fitting algorithms (http://ncgc.nih.gov/pub/openhts).
# % is set by controls: 0 for no effect and ±100 for the full control effect; potency is the fitted concentration of half-maximal effect.
Structure (SMILES),"activity change, negative = cytotoxicity",Potency
Nc1ncnc2c1ncn2[C@@H]1O[C@H](C(=O)N2CCSC2)[C@@H](O)[C@H]1O,14.4%,–
Cc1ccc(CNC(=O)CCNS(=O)(=O)c2ccc3c(c2)oc(=O)n3C)cc1,0.743%,–
CCCCn1c(SCC(=O)NCC2CCCO2)nc2ccc(N3CCOCC3)cc2c1=O (stereo not drawn),–,3.66 µM (active)
O=S(=O)(NCc1ccc(Cl)cc1Cl)c1cccs1,-2.09%,–
O=C(c1ccc(N2CCOCC2)c([N+](=O)[O-])c1)N1CCN(c2ccccc2F)CC1,-21.3%,–
Cc1cc(C(=O)NNC(=O)c2ccccc2O)c(C)o1,-8.82%,–
Cc1c(CN2CCC(CO)(CCOc3ccccc3)CC2)[nH]c2ccc(Cl)cc12,–,5.8 µM (active)
Cc1ccc(Nc2c(-c3ccc(C)cc3)nc3cnccn23)cc1,9.35%,–
CC1(C(=O)NS(=O)(=O)c2ccccc2)CCN1C(=O)Cc1ccc(-c2ccccc2)cc1 (stereo not drawn),2.72%,–
CN(C)c1ccc(C(CNS(=O)(=O)c2cc(F)ccc2F)N2CCOCC2)cc1 (stereo not drawn),4.28%,–
O=C(CSc1ncc(CO)n1Cc1ccc(Cl)cc1)NCc1ccc(F)cc1,-6.64%,–
CCN(CCN(C)C)C(=O)c1ccc2nc(C)c(N(C)C(=O)CCc3ccccc3)n2c1,4.85%,–
SCc1nc2ccc(Cl)cc2[nH]1,-8.15%,–
C[C@@H]1CN([C@@H](C)CO)C(=O)c2cc(Br)cnc2O[C@@H]1CN(C)C(=O)C1CCCCC1,-14.1%,–
CCOC(=O)[C@]12CCCC=C1N(Cc1ccc3c(c1)OCO3)C(=O)[C@H](CC(=O)N1CCN(C(=O)c3ccco3)CC1)C2,0%,–
CC(C)N(C(=O)CN1CCN(S(=O)(=O)c2ccc(Br)s2)CC1)C(C)C,–,23.1 µM (active)
Cc1cccc(C(=O)N2CCc3cc(CNC(=O)Cc4ccc(F)cc4)ccc32)c1,3.15%,–
CC1(C)CN(CCc2ccccc2)C(=O)[C@H]1CC(=O)Nc1ccc(Br)cc1,-1.58%,–
COc1ccc(C(CNC(=O)c2ccc(OCc3cscn3)cc2)N2CCCC2)cc1 (stereo not drawn),-28.3%,–
Nc1cc(C(F)(F)F)ccc1N1CCOCC1,–,20.6 µM (active)
Cc1ccccc1-n1nnnc1SCCCC(=O)c1ccc(F)cc1,–,6.51 µM (active)
CCCCn1nnnc1C(c1ccccc1)N1CCN(c2ccccc2OC)CC1 (stereo not drawn),-12.7%,–
COc1ccc(/C=C/c2ccccn2)cc1OC,-2.57%,–
CSc1cccc(NC(=O)CSc2ccccc2)c1,-4.26%,–
COc1cc(NC(=O)C2CC(c3ccccc3O)=NO2)c(OC)cc1Cl (stereo not drawn),0.517%,–

Structure (SMILES),"activity change, negative = cytotoxicity",Potency
N#C/C(=C\c1ccc(-c2cccc([N+](=O)[O-])c2)o1)C(=O)NCCN1CCOCC1,-8.35%,–
COc1ccc(CNC(=O)C2CCN(C(=O)c3ccccc3)CC2)cc1,19%,–
CCCCN(C)S(=O)(=O)c1ccc(C(=O)Nc2sc3c(c2C(N)=O)CC(C)(C)NC3(C)C)cc1,0%,–
CSc1ncc(Sc2ccccc2)c(C(=O)O)n1,0%,–
O=S(=O)(ON(c1ccccc1)S(=O)(=O)c1ccccc1)c1ccccc1,–,23.1 µM (active)
CCCCC(=O)N(C)c1c(CC)nc2c(OCc3ccc(S(C)(=O)=O)cc3)cccn12,-12.7%,–
Cc1ccc(-c2nc(-c3cccnc3)sc2CC(=O)Nc2ccc(C)c(Cl)c2)cc1,–,8.2 µM (active)
O=C1CC(c2ccc(F)cc2F)c2cc3c(cc2N1)OCO3 (stereo not drawn),0%,–
O=C(c1cc(Cl)cc(Cl)c1)N1CCC(=O)N(C(COCc2ccccc2)Cc2ccccc2)CC1 (stereo not drawn),0%,–
O=C(Nc1cccc2ccccc12)NC1CC1,11.2%,–
Brc1nc2ncnc(NCc3ccco3)c2[nH]1,-7.71%,–
COc1cc2nc(Cl)nc(NCCO)c2cc1OC,-1.83%,–
COc1ccc(CCNC(=O)Cc2ccc(C)cc2)cc1OC,-23.9%,–
NC(=O)Cn1cc(/C=N\NS(=O)(=O)c2ccccc2)c2ccccc21,0%,–
CCOC(=O)N1CCN(S(=O)(=O)c2cc(Br)cc3c2N(C(=O)C2CC2)CC3)CC1,-6.54%,–
CCOc1ccccc1NC(=S)C(=C([O-])c1ccc2c(c1)OCCO2)[n+]1ccc(CC)cc1,-25.9%,–
OC(c1ccc(F)cc1)c1ncc(-c2cccc(C(F)(F)F)c2)[nH]1 (stereo not drawn),6.78%,–
CCOc1ccc(CNC(=O)c2ccc3nc(CC)c(CC)nc3c2)cc1OC,7.1%,–
COCCNC(=O)C1(C)CCCN(Cc2cccc(F)c2)C1 (stereo not drawn),5.35%,–
Cc1ccc(-c2nn(CCC(=O)Nc3ccc(OC(F)(F)F)cc3)c(=O)c3ccccc23)cc1,-14.4%,–
CC1=NN(C(=O)c2ccc(Br)cc2)C(O)(c2ccccc2)C1 (stereo not drawn),9.29%,–
Fc1ccc(-c2nn(-c3ccccc3Cl)c3c2cnc2ccccc23)cc1,-20.6%,–
COc1ccc(C2=Nn3c(nnc3-c3ccccc3OC)SC2)cc1OC1CCCC1,–,5.8 µM (active)
COc1ccccc1/C=C/C(=O)NC1CC2CCC1C2 (stereo not drawn),-12.1%,–
CC(Nc1ccccc1)c1cccnc1 (stereo not drawn),35.2%,–

Structure (SMILES),"activity change, negative = cytotoxicity",Potency
CCOC1=C2[C@H]([C@H]3C(=O)N(c4ccccc4)C(=O)[C@H]3C1)[C@@H](c1ccccc1)N(S(=O)(=O)c1ccc(C)cc1)[C@H]2c1ccccc1,9.91%,–
COc1ccc(C(=O)ON=C2c3ccccc3-c3ccccc32)cc1OC,-13.7%,–
COC(=O)c1ccc(NC(=O)c2cc(Cl)ccc2OC)cc1,19.9%,–
COc1ccc(S(=O)(=O)N[C@@H]2C=C[C@@H](CC(=O)N3CCc4ccccc4C3)O[C@@H]2CO)cc1,-1.54%,–
O=S(=O)(Nc1ccccn1)c1cccc(S(=O)(=O)c2ccc(Cl)cc2)c1,-22.4%,–
COc1ccc(-n2c(SCC(N)=O)nc3c(oc4ccccc43)c2=O)cc1,0%,–
COc1ccc(CNC(=O)Cc2ccc(-c3ccccc3)cc2)cc1OC,–,7.31 µM (active)
CCOc1ccc(NC(=O)C2CCN(S(=O)(=O)c3cc(-c4noc(C)n4)ccc3C)CC2)cc1,-3.59%,–
COc1ccc(NC(=O)CN2C(=O)NC(C)(c3ccccc3)C2=O)cn1 (stereo not drawn),19%,–
CC(C)CC(=O)Nc1cc(C(F)(F)F)ccc1N1CCOCC1,-6.92%,–
O=C(Cc1ccc(Cl)cc1)Nc1ccc2nn(-c3ccc(Cl)cc3)nc2c1,0.721%,–
c1ccc(-c2nc(NCc3ccco3)c3ccccc3n2)cc1,–,23.1 µM (active)
Cc1nc(SCC(=O)N2CCc3ccccc3C2)c2c(C)c(C)sc2n1,–,18.4 µM (active)
CC(C)c1ccc(S(=O)(=O)Nc2ccc(O)c(Sc3nc4ccccc4s3)c2)cc1,–,16.4 µM (active)
Cn1c(CCN2CCN(c3ccccn3)CC2)nc2cc(NS(=O)(=O)c3ccc(F)cc3)ccc21,-19.1%,–
CC1(C(=O)NCC2CCOCC2)Cc2c(-c3cccc(C(N)=O)c3)ccnc2O1 (stereo not drawn),3.72%,–
CCOc1ccc(NS(=O)(=O)c2ccc(C(=O)NCC3CCCO3)cc2)cc1 (stereo not drawn),-27.3%,–
CCCc1nc2ccccc2n1C(C)C(=O)NC(C)(C)C (stereo not drawn),-9.93%,–
O=[N+]([O-])c1cc(S(=O)(=O)N2CCCC2)ccc1NN=C1CCCC1,–,16.4 µM (active)
Cc1nc(/N=C(\N)NC(=O)NC2CCCCC2)nc2ccccc12,–,5.17 µM (active)
CCNC(=O)C1(C)CCCN(C(=O)c2c(C)noc2C)C1 (stereo not drawn),-1.18%,–
CC(=O)NC1=NN(C(C)=O)C(C)(c2ccc(Cl)s2)S1 (stereo not drawn),–,5.8 µM (active)
CN[C@H]1C[C@H]2c3cc(Oc4ccccc4C)ccc3CCN2C(=O)[C@H]1[C@H](C)O,27.8%,–
CCOc1ccc(NC(=O)C2CCCN(C(=O)Nc3ccccc3)C2)cc1 (stereo not drawn),–,14.6 µM (active)
Cc1cc2oc(=O)cc(CN(C)Cc3ccccc3)c2cc1Cl,0.451%,–

Structure (SMILES),"activity change, negative = cytotoxicity",Potency
CC1=C(C(=O)N2CCOCC2)CC(CC(=O)NCCN2CCOCC2)C(=O)N1CCC1=CCCCC1 (stereo not drawn),63.2%,–
O=C(Nc1nc2ccc([N+](=O)[O-])cc2s1)c1ccc(S(=O)(=O)N2CCCc3ccccc32)cc1,–,1.03 µM (active)
CN(CCO)C(=O)c1nc[nH]c1C(=O)N(C)Cc1ccccc1,-5.16%,–
CC(C)c1cc(C(=O)N(C)C2CCCN(Cc3ccccc3F)C2)n(C)n1 (stereo not drawn),-13.9%,–
COc1ccc(CNC(=O)c2ccc(Br)s2)cc1OC,-18.8%,–
O=C(O)c1ccccc1Cc1ccc(F)c2ccccc12,10.8%,–
COc1ccc(C)cc1NC(=O)COCc1cc(-c2cccs2)on1,-7.37%,–
COc1ccc(-c2csc(C(O)c3cccc(Cl)c3)n2)cn1 (stereo not drawn),-5.18%,–
O=C(OCc1cc2ccccc2[nH]c1=O)c1cccnc1,-6.92%,–
Cc1cccc(-n2ncc(C(=O)N3CCN(c4ccc(Cl)cc4)CC3)c2C2CCN(C(=O)OC(C)(C)C)CC2)c1,-29.7%,–
CCOc1cc(-c2nc3cc(C)ccn3c2NCC2CCCO2)ccc1O (stereo not drawn),–,2.59 µM (active)
COc1ccc(-c2coc3c(C(=O)NC(C)C)cccc23)c(C)c1,-5.97%,–
CC(NC(=S)NNS(=O)(=O)c1ccc(C(C)(C)C)cc1)c1ccccc1 (stereo not drawn),-6.37%,–
CC(C)CCNC(=O)CSc1nc2ccccc2nc1Cc1ccc(Cl)cc1,10.5%,–
CCOC(=O)c1ccc(NC(=O)C2CC(=O)N(c3ccc4c(c3)OCCO4)C2)cc1 (stereo not drawn),4.09%,–
CN(CC(=O)NCC(c1ccccc1)N1CCCC1)S(=O)(=O)c1ccc(Cl)cc1 (stereo not drawn),–,20.6 µM (active)
CC(=O)N1C[C@@H](CO)[C@@H](N(C)C(=O)c2ccco2)C[C@H]1c1ccccc1,12.2%,–
Cc1cc2c(cc1C)N1C(=O)c3cc4ccccc4cc3NC(=O)C1C(=O)N2 (stereo not drawn),18.4%,–
COC(=O)c1ccccc1NC(=O)Cn1c(=O)cc(C)c2c(C)nn(-c3cccc(Cl)c3C)c21,3.13%,–
Cc1ccc(CNC(=O)CSc2c3c(nc4cc(Cl)ccc24)CCCC3)cc1,6.96%,–
Cc1c(NS(=O)(=O)c2ccc(Cl)cc2)c(=O)n(-c2ccccc2)n1C,21.8%,–
Cn1ncc([N+](=O)[O-])c1C(=O)Nc1cc(Cl)ccc1Cl,-28.7%,–
COc1ccc(S(=O)(=O)N2CCC(C(=O)NCCC(=O)Nc3ccccc3OC)CC2)cc1,6.15%,–
